# Reference: publication PMC5540273 (PLoS ONE, 2017)
# System: T1, DRAK1
# T1 construct: gene STK17A
# Conditions: concentration: 1 μM,replicates: in singlicate; n = 1
# 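Further: KINOMEscan kinase panel screen.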
row,Structure (SMILES),%Inh [%]
1,CCn1c(-c2nonc2N)nc2cncc(Br)c21 [SB-738004],5
2,O=C1NCCc2[nH]c(-c3ccncc3)cc21,97.2
3,FC(F)(F)c1cc(Br)cc(Nc2nccc(-c3cnn4ncccc34)n2)c1 [GW810578],8
4,COc1cccc(OC)c1C(=O)Nc1cccc(-c2nn3ccccc3c2-c2ccnc(Nc3cccc(F)c3)n2)c1 [GSK361065],12
5,C[C@@H](Oc1cc(-n2cnc3cc(-c4ccncc4)ccc32)sc1C(N)=O)c1ccccc1Cl [GSK479719],0
6,NC(=O)c1ccc(-c2cc3ncnc(SCC(=O)O)c3s2)cc1,98.3
7,CC(C)S(=O)(=O)N1CCN(Cc2ccc3c(c2)nc(NC(=O)c2ccsc2)n3C[C@H](O)c2ccccc2)CC1 [GW635815],72
8,COc1cc2nccc(Nc3ccc(Oc4ccccc4)cc3)c2cc1OC.Cl [GI261656],0
9,CS(=O)c1ccc(-c2coc3ccc(-c4n[nH]c(=O)o4)cc23)cc1 (centres unmarked),61
10,OCCn1cc(-c2cnc3nnn(Cc4ccc5ncccc5c4)c3n2)cn1,10
11,COC(=O)c1cccc(NC(=O)NC2CCN(c3ccnc(Nc4cc(OC)c(OC)c(OC)c4)n3)C2)c1 (centres unmarked) [GSK1379767],0
12,O=c1[nH]cc(-c2ccc(O)cc2)c2sc(-c3ccncc3)cc12 [GSK1033723],31
13,COc1cc2ncn(-c3cc(OCC4CCCCC4)c(C(N)=O)s3)c2cc1OC [GSK204559],0
14,Cc1cccc(-c2nc(Nc3ccncc3)c3sccc3n2)n1 [GW869641],2
15,O=C(Nc1ccc(Oc2ccc3nc(NC(=O)C4CC4)cn3n2)c(F)c1)c1cccn(-c2ccccc2)c1=O,0
16,COC(=O)Nc1nc2cc(Oc3ccc(NC(=O)Nc4cc(C(F)(F)F)ccc4Cl)cc3)ccc2[nH]1.Cl [GW697465],2
17,Cc1ccc(C(=O)Nc2ccc(Oc3ccc4nc(NC(=O)C5CC5)cn4c3)c(F)c2)c(=O)n1-c1ccccc1,0
18,NC(=O)Nc1sc(-c2ccc(F)cc2)cc1C(N)=O [GW789449],43
19,C[C@@H]1CNc2c(sc3ccc4nc(-c5ccncc5)ccc4c23)C(=O)N1,99

row,Structure (SMILES),%Inh [%]
1,CCN1CCN(CCCC(=O)Nc2n[nH]c3nc(-c4ccc(O)cc4)c(Br)cc23)CC1 [SB-731579],44
2,C[C@@H]1CNc2c(sc3ccc4nc(-c5ccc(O)cc5)ccc4c23)C(=O)N1,100
3,Nc1nccc(-c2ccc3c(N)n[nH]c3c2)n1 [GSK1034945],98.1
4,c1ccc(Oc2ccc(Nc3ccnc4ccc(-c5ccccn5)cc34)cc2)cc1 [GW407034],0
5,CC(C(=O)NC1CCN(c2ccnc(Nc3ccc(F)cc3)n2)C1)c1ccc(Cl)cc1 (centres unmarked) [GSK1379713],6
6,CCn1c(-c2nonc2N)nc2cncc(CNC3CCNCC3)c21.Cl [SB-747651],6
7,CN1CCN(CCCNc2nccc(-c3c(-c4ccc(F)cc4)nn4cc(C(N)=O)ccc34)n2)CC1 [GW622475],0
8,COc1cccc(CNC(=O)NC2CCN(c3ccnc(Nc4cc(OC)c(OC)c(OC)c4)n3)C2)c1 (centres unmarked) [GSK1379765],0
9,Cn1ccc2ncnc(Oc3ccc(NC(=O)Nc4cccc(C(F)(F)F)c4)c(F)c3)c21,0
10,CC(=O)c1c(-c2ccncc2)[nH]c(-c2ccncc2)c1C [GW493036],44
11,CCOC(=O)N1CCC(n2cnc(-c3ccc(F)cc3)c2-c2ccnc(N)n2)CC1 [SB-219952],0
12,C[C@@H](Oc1cc(-n2cnc3ccc(-c4ccncc4)cc32)sc1C(N)=O)c1ccccc1Cl [GSK483724],81
13,CN(c1ccc2c(c1)nc(NCc1ccc(F)cc1)n2C)c1ccnc(Nc2ccc(CS(C)(=O)=O)cc2)n1.Cl [GW813244],15
14,COc1cccc(C2=C(Nc3cccc(Cl)c3)C(=O)NC2=O)c1 [SB-341556],0
15,O=C(Nc1cccc(Oc2ccc3nccn3n2)c1)Nc1cccc(C(F)(F)F)c1,0
16,O=C(NOCC1CC1)c1cc(Br)c(F)c(F)c1Nc1ccc(I)cc1Cl,0
17,CN1CCN(CCNc2nc3cc(Oc4ccc(NC(=O)Nc5cc(C(F)(F)F)ccc5F)cc4)ccc3[nH]2)CC1.Cl.Cl [GW768504],0
18,N#Cc1cccc(C(=O)NC2CCN(c3ccnc(Nc4ccc(F)cc4)n3)C2)c1 (centres unmarked) [GSK1379708],0

# System: T2, DRAK2
# T2 construct: gene STK17B
# Conditions: concentration: 1 μM,replicates: in singlicate; n = 1
row,Structure (SMILES),%Inh [%]
1,CCn1c(-c2nonc2N)nc2cncc(Br)c21 [SB-738004],0
2,O=C1NCCc2[nH]c(-c3ccncc3)cc21,100
3,FC(F)(F)c1cc(Br)cc(Nc2nccc(-c3cnn4ncccc34)n2)c1 [GW810578],36
4,COc1cccc(OC)c1C(=O)Nc1cccc(-c2nn3ccccc3c2-c2ccnc(Nc3cccc(F)c3)n2)c1 [GSK361065],12
5,C[C@@H](Oc1cc(-n2cnc3cc(-c4ccncc4)ccc32)sc1C(N)=O)c1ccccc1Cl [GSK479719],0
6,NC(=O)c1ccc(-c2cc3ncnc(SCC(=O)O)c3s2)cc1,100
7,CC(C)S(=O)(=O)N1CCN(Cc2ccc3c(c2)nc(NC(=O)c2ccsc2)n3C[C@H](O)c2ccccc2)CC1 [GW635815],11
8,COc1cc2nccc(Nc3ccc(Oc4ccccc4)cc3)c2cc1OC.Cl [GI261656],0
9,CS(=O)c1ccc(-c2coc3ccc(-c4n[nH]c(=O)o4)cc23)cc1 (centres unmarked),100
10,OCCn1cc(-c2cnc3nnn(Cc4ccc5ncccc5c4)c3n2)cn1,12
11,COC(=O)c1cccc(NC(=O)NC2CCN(c3ccnc(Nc4cc(OC)c(OC)c(OC)c4)n3)C2)c1 (centres unmarked) [GSK1379767],0
12,O=c1[nH]cc(-c2ccc(O)cc2)c2sc(-c3ccncc3)cc12 [GSK1033723],0
13,COc1cc2ncn(-c3cc(OCC4CCCCC4)c(C(N)=O)s3)c2cc1OC [GSK204559],0
14,Cc1cccc(-c2nc(Nc3ccncc3)c3sccc3n2)n1 [GW869641],13
15,O=C(Nc1ccc(Oc2ccc3nc(NC(=O)C4CC4)cn3n2)c(F)c1)c1cccn(-c2ccccc2)c1=O,0
16,COC(=O)Nc1nc2cc(Oc3ccc(NC(=O)Nc4cc(C(F)(F)F)ccc4Cl)cc3)ccc2[nH]1.Cl [GW697465],0
17,Cc1ccc(C(=O)Nc2ccc(Oc3ccc4nc(NC(=O)C5CC5)cn4c3)c(F)c2)c(=O)n1-c1ccccc1,1
18,NC(=O)Nc1sc(-c2ccc(F)cc2)cc1C(N)=O [GW789449],70
19,C[C@@H]1CNc2c(sc3ccc4nc(-c5ccncc5)ccc4c23)C(=O)N1,98.3

row,Structure (SMILES),%Inh [%]
1,CCN1CCN(CCCC(=O)Nc2n[nH]c3nc(-c4ccc(O)cc4)c(Br)cc23)CC1 [SB-731579],0
2,C[C@@H]1CNc2c(sc3ccc4nc(-c5ccc(O)cc5)ccc4c23)C(=O)N1,100
3,Nc1nccc(-c2ccc3c(N)n[nH]c3c2)n1 [GSK1034945],89
4,c1ccc(Oc2ccc(Nc3ccnc4ccc(-c5ccccn5)cc34)cc2)cc1 [GW407034],0
5,CC(C(=O)NC1CCN(c2ccnc(Nc3ccc(F)cc3)n2)C1)c1ccc(Cl)cc1 (centres unmarked) [GSK1379713],0
6,CCn1c(-c2nonc2N)nc2cncc(CNC3CCNCC3)c21.Cl [SB-747651],0
7,CN1CCN(CCCNc2nccc(-c3c(-c4ccc(F)cc4)nn4cc(C(N)=O)ccc34)n2)CC1 [GW622475],17
8,COc1cccc(CNC(=O)NC2CCN(c3ccnc(Nc4cc(OC)c(OC)c(OC)c4)n3)C2)c1 (centres unmarked) [GSK1379765],0
9,Cn1ccc2ncnc(Oc3ccc(NC(=O)Nc4cccc(C(F)(F)F)c4)c(F)c3)c21,24
10,CC(=O)c1c(-c2ccncc2)[nH]c(-c2ccncc2)c1C [GW493036],76
11,CCOC(=O)N1CCC(n2cnc(-c3ccc(F)cc3)c2-c2ccnc(N)n2)CC1 [SB-219952],0
12,C[C@@H](Oc1cc(-n2cnc3ccc(-c4ccncc4)cc32)sc1C(N)=O)c1ccccc1Cl [GSK483724],0
13,CN(c1ccc2c(c1)nc(NCc1ccc(F)cc1)n2C)c1ccnc(Nc2ccc(CS(C)(=O)=O)cc2)n1.Cl [GW813244],7
14,COc1cccc(C2=C(Nc3cccc(Cl)c3)C(=O)NC2=O)c1 [SB-341556],0
15,O=C(Nc1cccc(Oc2ccc3nccn3n2)c1)Nc1cccc(C(F)(F)F)c1,0
16,O=C(NOCC1CC1)c1cc(Br)c(F)c(F)c1Nc1ccc(I)cc1Cl,0
17,CN1CCN(CCNc2nc3cc(Oc4ccc(NC(=O)Nc5cc(C(F)(F)F)ccc5F)cc4)ccc3[nH]2)CC1.Cl.Cl [GW768504],17
18,N#Cc1cccc(C(=O)NC2CCN(c3ccnc(Nc4ccc(F)cc4)n3)C2)c1 (centres unmarked) [GSK1379708],4
